Source: PubChem
Only some compounds are listed: those with a hit (about 3.1% of all), similar ones and a draw of the others.
EPAC2 antag = Validation qHTS for antagonist of cAMP-regulated guanine nucleotide exchange factor 4 (EPAC2). Rap guanine nucleotide exchange factor 4 (Homo sapiens), Q8WZA2. EPAC2 Rap1B BODIPY-GDP exchange, fluorescence. Potency, µM (series often up to 112 µM), for the others: at the top dose activity, negative = inhibition, usual class: inhibitors. 1.7% of 16,000 active;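 also: 100% = activation by cAMP agonist control; nearly all actives have a fitted effect of over 40% in size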
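Normalized against a 6.5 mM cAMP agonist control, compounds were tested on 100 nM EPAC2 exchanging Rap1B-bound BODIPY-GDP (250 nM) for 50 uM GDP. Fluorescence drop (ex 480, em 540 nm) was tracked at room temperature over 30 min at 5-min intervals.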
EPAC1 ag val = Validation qHTS for agonist of cAMP-regulated guanine nucleotide exchange factor 3 (EPAC1). AID 1645883, 2021. Rap guanine nucleotide exchange factor 3 (Homo sapiens), O95398. Potency, µM, inactives show max response, positive = active, usual class: activators. EPAC1 Rap1b BODIPY-GDP exchange, fluorescence. 1% of 16,000 active; also: nearly all actives have a fitted effect of over 70% in size
* hit, by the source's call; i = inactive; ? = inconclusive; ! = not active in a repeat; [ ] = remark or other dose. Calls follow the shape of the dose curve; as a rule, active = well fitted curve in the direction sought with a large enough effect; inconclusive = small, poorly fitted or top-dose-only effect, or another doubt; inactive = no such curve, though single readings can be large; an effect the other way counts as inactive or inconclusive. Unless noted, % is scaled to controls: 0 for no effect and ±100 for the full control effect; potency is read from the fitted curve at half-maximal effect.

SMILES	EPAC2 antag	EPAC1 ag val
CCC(=O)NCc1nc(-c2cccc(NC(=O)c3ccc(C)s3)c2)oc1C	-20%	-14%
C[C@H]1C[C@H]2[C@@H]3CCC4=CC(=O)C=C[C@]4(C)[C@@]3(F)[C@@H](O)C[C@]2(C)[C@@]1(O)C(=O)CCl	?	-39%
Cc1onc(-c2ccc3c(c2)OCO3)c1-c1ccc2[nH]ccc2c1	?	100µM*
N#CCCn1c(=O)c(-c2cccs2)nc2cnc(N3CCOCC3)nc21	29%	63µM*
CCCCC[C@H]1CN(Cc2ccccc2)C(=O)[C@@H]1CC(=O)NCc1ccc(OC)cc1	22µM*	-82%
CN(C)c1ccc(/C=C/c2c(Cl)cnc3ccccc23)cc1	-27%	100µM*
O=C(O)[C@H](O)c1ccccc1	-12%	-7%
Cc1c(C)c2c(c(C)c1OC(=O)CCC(=O)OCCO)CC[C@@](C)(CCC[C@H](C)CCC[C@H](C)CCCC(C)C)O2	43%	-240%
C(=C\c1nccc2ccccc12)/c1ccc(N2CCOCC2)cc1	6%	100µM*
COc1ccc(CNc2ccnc(-c3cccc(C#N)c3)n2)c(OC)c1	-51%	112µM*
CC(=O)N1CCC2(CC1)CCN(C(c1ccccc1)c1ccccc1)CC2	-30%	-63%
O=C(NCCN1CCOCC1)c1cnn(-c2nccc(-c3cc4ccccc4o3)n2)c1C1CC1	12%	10%
C[N@+]12CCCC[C@@H]1CCC(=C(c1cccs1)c1cccs1)C2	6%	-4%
C[S+](C)CCC(N)C(=O)O (centres undefined)	-15%	-4%
Cc1ccc2ncc(C)c(/C=C/c3ccc(N(C)C)cc3)c2c1	-23%	-25%
COc1ccc(OC)c(/C=C/c2nc3ccccc3nc2C)c1	?	100µM*
C=CS(=O)(=O)N(Cc1ccccc1)[C@H](CO)CC(C)C	79µM*	-51%
S=C(S)OC1CC2CC1C1CCCC21 (centres undefined)	-28%	-1%
O=C(O)c1ccccc1Nc1cccc(C(F)(F)F)c1	35µM*!	-59%
Nc1ccc(O)cc1	?	8%
CN(C)CCCN1c2ccccc2Sc2ccc(Cl)cc21	-24%	1%
COC(=O)C1CCCCN1Cc1ccc2c(c1)CN(Cc1cnn(-c3ccccc3)c1)CCO2 (centres undefined)	-2%	-6%
COc1ccccc1CNC(=O)c1cnn(-c2nccc(-c3cccs3)n2)c1C	-17%	15%
CC(C)CC1C(=O)N2CCCC2C2(O)O[C@@](NC(=O)C3C=C4c5cccc6[nH]c(Br)c(c56)CC4N(C)C3)(C(C)C)C(=O)N12 (some centres undefined)	-19%	?
CC1=C(C(=O)OC(C)C)C(c2cccc([N+](=O)[O-])c2)C(C(=O)OC2CN(C(c3ccccc3)c3ccccc3)C2)=C(N)N1 (centres undefined)	1%	100µM*
SMILES	EPAC2 antag	EPAC1 ag val
CCCCC[C@H](O)CC(=O)CCc1ccc(O)c(OC)c1	-28%[151 µM]	-9%
Cc1cc(/C=C/c2ccnc3ccccc23)ccc1N(C)C	150%	100µM*
Nc1ncnc2c1nc(Br)n2C1CC(O)C(CO)O1 (centres undefined)	-6%	-3%
COCc1ccc(CN2CCOc3c(cc(-c4cc(C)c5cccc(OC)c5n4)cc3OC)C2)o1	?	6%
Nc1nc(NC2CC2)c2ncn([C@@H]3C=C[C@@H](CO)C3)c2n1	2%	-15%
O=C(O)[C@H](O)[C@@H](O)[C@H](O)[C@H](O)CO	-10%	-15%
COC1=C(C(=O)O)N2C(=O)[C@@H](NC(=O)[C@H](N)C3=CCC=CC3)[C@H]2SC1	10%	11%
CC(C)CN(C[C@@H](OP(=O)(O)O)[C@H](Cc1ccccc1)NC(=O)O[C@H]1CCOC1)S(=O)(=O)c1ccc(N)cc1	-27%	-15%
CC[C@@H]1/C=C(\C)C[C@H](C)C[C@H](OC)[C@H]2O[C@@](O)(C(=O)C(=O)N3CCCC[C@H]3C(=O)O[C@H](/C(C)=C/[C@@H]3CC[C@@H](Cl)[C@H](OC)C3)[C@H](C)[C@@H](O)CC1=O)[C@H](C)C[C@@H]2OC	11%	9%
C=CS(=O)(=O)N(Cc1ccccc1Br)[C@H](CO)Cc1ccccc1	35µM*	12%
COc1cc(OC)c(CN2CCOc3ccc(CN4CCC(O)CC4)cc3C2)c(OC)c1	12%	-22%
CN(Cc1cnc2ccccn12)C(=O)c1cc(NC(=O)c2ccccc2)cc2ncn(C3CCCC3)c12	-33%	24%
COC(=O)C1=C(C)NC(C)=C(C(=O)OCCCN2CCC(c3ccccc3)(c3ccccc3)CC2)[C@H]1c1cccc([N+](=O)[O-])c1	?	13%
Cc1ccc2[nH]c3c(c2c1)CN(C(=O)CC1(c2ccccc2)CC(=O)N(Cc2cccnc2)C1=O)CC3 (centres undefined)	?	7%
Cc1cc2nc3c(=O)[nH]c(=O)nc-3n(CC(O)C(O)C(O)CO)c2cc1C (centres undefined)	i	35µM*
